# Test results published in PubChem BioAssay.
# Active and inactive are the calls of the source. Unless noted, how the calls were made is not given here.
# Tests used:
# [1] = system: Wnt5a (protein binding on small-molecule microarray); assay: small molecules binding Wnt5a protein – biophysical, small-molecule microarray, 635/667 nm fluorescence, primary screen (AID 1142); conditions: 635 nm fluorescence, higher = more signal;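 further: fluorescence read at 667 nm with signal to noise per printed feature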
# [2] = ATP-based viability of Huh7 replicon cells – cell-based, CellTiter-Glo luminescence, basal, 48 h, cytotoxicity control for HCV replication inhibitor project, primary screen (AID 1143); conditions: higher = more signal, called active from +8 up or from −8 down;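 further: Huh7 hepatoma cells carrying a hepatitis C replication reporter with no stimulus; test concentration not given here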
# [3] = Pseudomonas biofilm growth suppression – PAO1 strain, BacTiter-Glo luminescence, LB-PBS, primary screen (AID 1144); conditions: P. aeruginosa PAO1 biofilm, 12 h, higher = more signal
# [4] = basal CRE-LacZ reporter activity in PC12 – cell-based, unstimulated, primary screen (AID 1145); conditions: no forskolin, luminescence, 4.5 h, higher = more signal, called active from +8 up or from −8 down
# [5] = forskolin-driven CRE-LacZ activity in PC12 – cell-based, CRE-LacZ reporter, forskolin-stimulated, primary screen (AID 1146); conditions: luminescence, 4.5 h, higher = more signal, called active from +8 up or from −8 down;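 further: PC12 cells with 6xCRE LacZ reporter stimulated by forskolin 10 µM; beta-galactosidase reporter signal reflecting CREB driven transcription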
# [6] = molecular target: Streptavidin (Streptomyces avidinii) (UniProt P22629); assay: compounds binding control protein streptavidin – biophysical, small-molecule microarray, 635/667 nm fluorescence, artefact control for SMM compound annotation, primary screen (AID 1147); conditions: higher = more signal;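 further: signal reflects streptavidin binding to arrayed compounds as a control protein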
# [7] = probe aInhba binding on compound microarray – biochemical, small-molecule microarray, 635/667 nm fluorescence, primary screen (AID 1148); conditions: higher = more signal;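 further: score merges 667nm spot fluorescence with signal-to-noise for antibody binding to printed compounds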
# [8] = molecular target: Torsin-1A (Homo sapiens) (UniProt O14656); assay: TOR1A wild-type binding on microarray – cell lysate, small-molecule microarray, lysate, 635/667 nm, primary screen (AID 1149); conditions: COS7 hTOR1A-WT lysate, 635 nm fluorescence, higher = more signal
# [9] = molecular target: Torsin-1A (Homo sapiens) (UniProt O14656); assay: torsin A mutant lysate binding on microarrays – cell lysate, small-molecule microarray, COS7 lysate, 635/667 nm fluorescence, primary screen (AID 1150); conditions: COS7 hTOR1A mutant lysate, 635 nm fluorescence, higher = more signal;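 further: score pools 667 nm emission and signal to noise measuring lysate protein binding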
# [10] = system: Sonic hedgehog protein (Shh); assay: Sonic hedgehog microarray binding compounds – biochemical, small-molecule microarray, 635/667 nm fluorescence, primary screen (AID 1151); conditions: 635 nm fluorescence, higher = more signal;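 further: Shh protein binding to compounds spotted on small-molecule microarray slides; score combines spot fluorescence intensity with signal-to-noise across triplicate slides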
# [11] = optical density shifts of acrAB sulA E. coli – strain DRC41, OD650, 48 h, E. coli filamentation inducer project, primary screen (AID 1152); conditions: higher = more signal, called active from +8 up or from −8 down;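 further: E. coli MC1000 strain DRC41 lacking acrAB efflux pump and sulA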
# [12] = probe aLefty1 binding on compound microarray – biochemical, small-molecule microarray, 635/667 nm fluorescence, primary screen (AID 1153); conditions: higher = more signal;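 further: score merges spot fluorescence with signal-to-noise ratio from the scanned slide images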
# [13] = plasmodial surface anion channel blockers, osmotic lysis – cell-based, P. falciparum Indochina, OD700, 1 h, primary screen (AID 1154); conditions: P. falciparum Indochina infected RBC osmotic lysis, higher = more signal, called active from +8 up or from −8 down
# [14] = plasmodial surface anion channel blockers, osmotic lysis – cell-based, P. falciparum Indochina, OD700, 2 h, primary screen (AID 1155);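 further: lysis reports solute entry through the parasite surface anion channel PSAC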; conditions: P. falciparum Indochina infected erythrocytes, higher = more signal, called active from +8 up or from −8 down
# [15] = changes in parasitized red cell lysis, either direction – P. falciparum Indochina, OD700, 3 h, PSAC antagonist project, primary screen (AID 1156); conditions: P. falciparum-infected erythrocytes, osmotic lysis, higher = more signal, called active from +8 up or from −8 down
# [16] = plasmodial surface anion channel blockers, osmotic lysis – cell-based, P. falciparum Indochina, OD700, 18 h, primary screen (AID 1157); conditions: P. falciparum Indochina infected erythrocytes, osmotic lysis OD700, 18 h; higher = more signal, called active from +8 up or from −8 down
# [17] = S6 kinase pathway phospho-S6 level changes – cell-based, A549, cytoblot, luminescence, serum-stimulated, primary screen (AID 1158); conditions: 5 h, higher = more signal;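 further: serum-stimulated A549 lung adenocarcinoma cells; signal is phosphorylated S6 detected by cytoblot immunostaining with HRP secondary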
# [18] = molecular target: NADPH oxidase 2 (Homo sapiens) (UniProt P04839); assay: compounds shifting NOX2 Amplex Red fluorescence – cell-based, HEK293-NOX2, PMA-stimulated, NOX inhibitor project, primary screen (AID 1159); conditions: 45 min, higher = more signal, called active from +8 up or from −8 down; further: test concentration not given here
# [19] = molecular target: NADPH oxidase 4 (Homo sapiens) (UniProt Q9NPH5); assay: compounds shifting NOX4 Amplex Red fluorescence – cell-based, HEK293-NOX4, tetracycline-induced, NOX inhibitor project, primary screen (AID 1160); conditions: HEK293-NOX4, Amplex Red H2O2 fluorescence, 45 min; higher = more signal, called active from +8 up or from −8 down
# [20] = molecular target: NADPH oxidase 5 (Homo sapiens) (UniProt Q96PH1); assay: compounds shifting NOX5 Amplex Red fluorescence – cell-based, HEK293-NOX5, NOX inhibitor project, primary screen (AID 1161); conditions: HEK293-NOX5, ionomycin, 45 min, higher = more signal
# NADPH oxidase 5 (Homo sapiens), sequence (Q96PH1 whole entry, looked up): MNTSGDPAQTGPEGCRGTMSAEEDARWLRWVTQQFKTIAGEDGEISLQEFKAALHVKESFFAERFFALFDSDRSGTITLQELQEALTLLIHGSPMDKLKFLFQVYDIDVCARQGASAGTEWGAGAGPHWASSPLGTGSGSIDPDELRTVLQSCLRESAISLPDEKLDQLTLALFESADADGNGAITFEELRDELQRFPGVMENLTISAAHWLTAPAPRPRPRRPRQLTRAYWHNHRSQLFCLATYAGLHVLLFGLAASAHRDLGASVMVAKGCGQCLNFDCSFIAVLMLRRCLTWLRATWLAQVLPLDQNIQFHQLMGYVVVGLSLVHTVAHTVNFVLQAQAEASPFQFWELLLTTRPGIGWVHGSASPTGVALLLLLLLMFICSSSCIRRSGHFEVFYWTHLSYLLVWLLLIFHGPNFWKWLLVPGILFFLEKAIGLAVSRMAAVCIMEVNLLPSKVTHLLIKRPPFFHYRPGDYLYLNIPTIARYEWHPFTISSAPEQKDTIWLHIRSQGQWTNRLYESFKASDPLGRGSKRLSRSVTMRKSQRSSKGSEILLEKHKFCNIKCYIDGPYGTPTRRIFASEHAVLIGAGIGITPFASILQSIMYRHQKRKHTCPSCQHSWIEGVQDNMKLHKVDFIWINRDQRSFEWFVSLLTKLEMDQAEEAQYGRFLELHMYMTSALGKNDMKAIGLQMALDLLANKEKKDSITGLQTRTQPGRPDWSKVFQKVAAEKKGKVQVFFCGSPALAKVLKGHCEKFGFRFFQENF
# NADPH oxidase 2 (Homo sapiens), sequence (P04839 whole entry, looked up): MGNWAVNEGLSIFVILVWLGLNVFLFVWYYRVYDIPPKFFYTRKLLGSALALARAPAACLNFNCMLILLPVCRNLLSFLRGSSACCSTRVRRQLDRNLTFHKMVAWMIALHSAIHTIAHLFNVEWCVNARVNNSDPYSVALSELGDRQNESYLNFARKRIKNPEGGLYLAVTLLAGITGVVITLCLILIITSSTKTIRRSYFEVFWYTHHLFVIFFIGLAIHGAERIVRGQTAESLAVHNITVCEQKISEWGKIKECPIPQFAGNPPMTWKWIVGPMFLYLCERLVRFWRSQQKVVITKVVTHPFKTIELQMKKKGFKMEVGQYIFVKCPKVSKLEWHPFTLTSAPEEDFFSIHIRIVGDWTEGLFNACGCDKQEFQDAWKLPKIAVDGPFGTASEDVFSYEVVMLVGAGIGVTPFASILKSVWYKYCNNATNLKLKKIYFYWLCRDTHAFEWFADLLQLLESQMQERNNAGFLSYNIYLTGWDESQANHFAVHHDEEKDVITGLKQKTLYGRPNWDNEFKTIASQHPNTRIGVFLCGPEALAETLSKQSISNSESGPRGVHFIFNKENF
# Streptavidin (Streptomyces avidinii), sequence (P22629 whole entry, looked up): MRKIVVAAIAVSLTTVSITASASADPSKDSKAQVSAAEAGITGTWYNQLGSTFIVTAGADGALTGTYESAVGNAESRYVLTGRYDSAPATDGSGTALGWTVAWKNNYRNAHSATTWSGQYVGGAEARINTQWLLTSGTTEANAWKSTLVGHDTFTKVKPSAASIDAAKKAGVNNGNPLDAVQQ
# NADPH oxidase 4 (Homo sapiens), sequence (Q9NPH5 whole entry, looked up): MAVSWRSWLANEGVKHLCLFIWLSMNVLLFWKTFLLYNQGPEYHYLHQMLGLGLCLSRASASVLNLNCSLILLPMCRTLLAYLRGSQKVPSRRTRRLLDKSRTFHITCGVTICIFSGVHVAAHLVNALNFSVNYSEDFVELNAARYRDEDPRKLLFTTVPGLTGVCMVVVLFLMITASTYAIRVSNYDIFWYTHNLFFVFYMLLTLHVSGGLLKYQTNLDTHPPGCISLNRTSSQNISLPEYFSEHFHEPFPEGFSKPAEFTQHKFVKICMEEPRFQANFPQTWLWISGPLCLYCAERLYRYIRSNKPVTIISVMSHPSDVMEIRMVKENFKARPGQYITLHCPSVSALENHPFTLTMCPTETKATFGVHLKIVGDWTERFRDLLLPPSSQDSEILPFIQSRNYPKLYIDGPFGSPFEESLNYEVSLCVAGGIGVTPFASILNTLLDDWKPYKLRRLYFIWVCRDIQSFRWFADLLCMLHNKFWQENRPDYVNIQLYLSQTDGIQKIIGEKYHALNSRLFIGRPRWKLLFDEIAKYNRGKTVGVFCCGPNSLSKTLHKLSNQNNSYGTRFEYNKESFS
# Torsin-1A (Homo sapiens), sequence (O14656 whole entry, looked up): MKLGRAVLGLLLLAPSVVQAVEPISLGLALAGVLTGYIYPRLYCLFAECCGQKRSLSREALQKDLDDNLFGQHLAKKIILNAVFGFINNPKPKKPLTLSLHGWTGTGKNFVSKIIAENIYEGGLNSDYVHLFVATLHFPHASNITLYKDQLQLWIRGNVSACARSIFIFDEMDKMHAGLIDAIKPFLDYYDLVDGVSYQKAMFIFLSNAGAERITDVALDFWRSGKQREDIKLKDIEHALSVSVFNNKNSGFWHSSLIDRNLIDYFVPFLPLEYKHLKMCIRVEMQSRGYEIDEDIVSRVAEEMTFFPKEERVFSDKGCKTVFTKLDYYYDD
Structure (SMILES),composite z-score [1],z-score [2],z-score [3],z-score [4],z-score [5],composite z-score [6],composite z-score [7],composite z-score [8],composite z-score [9],composite z-score [10],z-score [11],composite z-score [12],z-score [13],z-score [14],z-score [15],z-score [16],z-score [17],z-score [18],z-score [19],z-score [20]
CC(C)C(O)C1C=CC2C(=O)NC(=O)C2N1Nc1ccccn1 (stereo not given),0.122,0.813 (inactive),-0.248 (inactive),-0.143 (inactive),0.219 (inactive),0.0669,-0.0421,0.238,0.407,-0.212,-0.668 (inactive),0.134,-0.292 (inactive),0.695 (inactive),-0.0484 (inactive),0.826 (inactive),-0.846,-1.22 (inactive),-1.41 (inactive),-1.79
O=C1C2C=CC(C(O)c3cccs3)N(Nc3ccc([N+](=O)[O-])cc3)C2C(=O)N1c1ccccc1 (stereo not given),0.0001,0.0886 (inactive),0.461 (inactive),-0.685 (inactive),-0.275 (inactive),0.46,-0.0791,-0.236,0.303,-0.441,-0.46 (inactive),-0.105,8.61 (active),1.43 (inactive),1.75 (inactive),0.753 (inactive),-0.772,-0.437 (inactive),-2.75 (inactive),-1.55
COC(=O)[C@@]1(Cc2ccc(OC)cc2)[C@H]2c3cc(C(=O)N4CCCC4)n(Cc4ccc(C(F)(F)F)nc4)c3C[C@H]2CN1C(=O)c1ccccc1,0.426,-2.36 (inactive),0.361 (inactive),-0.372 (inactive),0.945 (inactive),-0.012,0.225,0.866,0.52,-0.246,-2.07 (inactive),-0.0647,6.38 (inactive),4.52 (inactive),0.746 (inactive),3.37 (inactive),-0.249,0.101 (inactive),0.564 (inactive),0.63
CC(C)=CCCC(C)=CC(O)C1C=CC2C(=O)NC(=O)C2N1Nc1ccccn1 (stereo not given),0.827,-0.614 (inactive),-0.564 (inactive),-0.333 (inactive),-0.0179 (inactive),0.968,-0.154,1.61,1.53,2.08,-0.255 (inactive),-0.864,0.494 (inactive),-0.531 (inactive),-0.725 (inactive),-1.94 (inactive),0.585,-0.637 (inactive),-1.61 (inactive),-0.467
COC(=O)C(CC#Cc1ccc2c(c1)[C@]1(C(=O)N2)[C@H](C(=O)N2CCc3cc(OC)c(OC)cc3C2)[C@H]2C(=O)O[C@H](c3ccccc3)[C@H](c3ccccc3)N2[C@@H]1c1ccccc1OCCO)C(=O)OC,0.345,-2.91 (inactive),-0.375 (inactive),-0.168 (inactive),0.214 (inactive),1,0.0561,0.885,1.15,1.99,0.113 (inactive),0.0429,2.85 (inactive),1.76 (inactive),0.848 (inactive),1.08 (inactive),-0.416,2.02 (inactive),0.405 (inactive),1.9
O=C(NCCN1CCOCC1)[C@@H]1c2ccccc2C(=O)N(Cc2ccc(OC(F)(F)F)cc2)[C@H]1c1ccc(CO)cc1,0.0235,-0.281 (inactive),-0.0358 (inactive),0.558 (inactive),0.338 (inactive),-0.119,-0.0762,-0.282,0.459,-0.0784,-0.288 (inactive),-0.222,1.09 (inactive),0.655 (inactive),1.74 (inactive),-0.161 (inactive),-0.219,0.134 (inactive),0.891 (inactive),2.07
O=C1C[C@]2(c3ccc([N+](=O)[O-])cc3)C(=O)N(C3CC3)c3cc(CO)ccc3[C@H]2N1C1CCCCC1,-0.0069,1.09 (inactive),-0.21 (inactive),0.802 (inactive),0.634 (inactive),0.358,-0.159,-0.145,-0.192,0.147,-0.348 (inactive),0.91,-0.58 (inactive),0.0608 (inactive),-1.35 (inactive),-0.0894 (inactive),-0.278,0.0692 (inactive),0.987 (inactive),0.0695
CC(C)C(=C=CC[C@H](O)c1ccccc1OCCO)C[C@H](O)c1cc(Cl)cc(Cl)c1O,0.192,-0.825 (inactive),-0.328 (inactive),14.6 (active),1.59 (inactive),0.855,0.0966,0.786,1.06,1.85,-0.279 (inactive),0.199,19.5 (active),4.2 (inactive),-0.25 (inactive),1.44 (inactive),-0.383,-1.24 (inactive),-1.67 (inactive),-1.88
